Screening data as filed in PubChem BioAssay.
The list is a sample of the results.
aSyn UTR act – Activators via SNCA 5'UTR binding, MLPCN; 300,000 compounds, 7.1% hits; alpha-synuclein 5'UTR reporter, activators screen; AID 1814, 2009; activity score, % (tested at 7.5 µM), hits read low; in the data active means activity score below about -60%
Large screens that a line does not name were inactive; ! = not active in a repeat.

O=C(Nc1ccccc1Cl)c1ccc2nccnc2c1	aSyn UTR act -96.4
CCNc1oc(/C=C/c2ccc(OCC)cc2)nc1C#N	aSyn UTR act -188
COc1ccccc1N(CC(=O)N/N=C/c1c(O)ccc2ccccc12)S(C)(=O)=O	none
Cc1oc(C(C)(C)C)cc1C(=O)Nc1ccc(C(=O)O)cc1	aSyn UTR act -92.6
CC(=O)c1ccc(OCc2cc(C(=O)NC(C)c3cnn(C)c3)no2)cc1 (stereo not given)	aSyn UTR act -87
O=C1c2cccc3cc([N+](=O)[O-])cc(c23)C(=O)N1CCN1CCCC1	none
Cc1cnc(NC(=O)CSc2ccccc2)s1	aSyn UTR act -108
CSc1ccc(/C=N/n2c(C)cc(C)cc2=O)cc1	aSyn UTR act -127
Cc1ccc(-c2ccc(/C=N/O)o2)cc1[N+](=O)[O-]	aSyn UTR act -66
O=C(CSc1nc2ccccc2o1)Nc1nc(-c2ccccc2)cs1	aSyn UTR act -111.3
COc1cc(-c2cc3nc4ccccc4n3c(N)c2C#N)cc(OC)c1OC	none
Cc1cc(C(=O)Nc2sc3c(c2C#N)CCC3)no1	aSyn UTR act -107
CCNC(=O)CCCOc1ccc(Cl)cc1Cl	aSyn UTR act -82
Cc1ccc(/C=N/NC(=O)c2c[nH]c3ccccc23)s1	aSyn UTR act -113
O=c1c2ccccc2ncn1-c1ccc(Cl)cc1	aSyn UTR act -103.0!
Clc1ccccc1Cn1nnc(-c2cccs2)n1	aSyn UTR act -100
COc1ccc2cc3cc(C(=O)NCCN4CCc5ccccc5C4)sc3nc2c1	aSyn UTR act -209
O=C(Nc1nnc(C2CC2)o1)c1ccc(S(=O)(=O)N2CCCc3ccccc32)cc1	none
Cc1ccc2c3c(cccc13)-c1ccccc1C2=O	aSyn UTR act -111
O=C(OCc1csc(-c2ccccc2)n1)c1ccccc1O	aSyn UTR act -149
CCc1cc2c(Sc3nc4ccccc4s3)ncnc2s1	none
O=c1c2sc(-c3ccccc3)cc2nc2n1CCC2	none
CCC1(C)N=C(c2ccc3c(c2)OCO3)CC(c2ccccc2O)N1 (stereo not given)	aSyn UTR act -286
O=C(Nc1ccc(NC(=O)c2cccs2)c(Cl)c1)c1ccco1	aSyn UTR act -123
CCCCc1nc2cc(C(=O)N3CCCC(COC)C3)ccc2o1 (stereo not given)	aSyn UTR act -86
Cc1ccc(-c2nn(-c3ccccc3)cc2CSC(=N)N)cc1	none
COCCNC(=S)NC(=O)c1ccc(C(C)(C)C)cc1	aSyn UTR act -91
Cc1ccc2oc(-c3cccc(NC(=O)Cn4cnc5c(=O)n(C)c(=O)n(C)c54)c3)nc2c1	aSyn UTR act -119
Cc1cc(C)n2nc(C(=O)Nc3ccc4c(c3)CCC4)nc2n1	aSyn UTR act -101.5
N#C/C(=C\c1cccs1)C(=O)Nc1ccccn1	aSyn UTR act -74.7
O=C(Oc1ccc(/C=N/NC(=O)c2ccccn2)cc1)c1ccc(Br)cc1	aSyn UTR act -124
C/C(=N\NC(=O)c1ccn(C)n1)c1cccc(NC(=O)c2ccc(C)s2)c1	aSyn UTR act -101
C/C(=N\NC(=O)c1c(Cl)cnn1C)c1cccc(NC(=O)COc2ccccc2)c1	aSyn UTR act -88
COc1ccc2nc(NC(=O)Nc3cccc4ccccc34)sc2c1	aSyn UTR act -103.3
O=C(Nc1cccc(O)c1)c1cccc(S(=O)(=O)N2CCCCCC2)c1	aSyn UTR act -85
CN(C)S(=O)(=O)N1CCC(Oc2ccc(C(=O)NC3Cc4ccccc4C3)cc2)CC1	aSyn UTR act -65.2
Cc1c(/C(O)=C2\C(=O)C(=O)N(CCN(C)C)C2c2cccs2)cnn1-c1ccccc1 (stereo not given)	aSyn UTR act -88
O=C(/C(=C(\[O-])c1ccccc1)[n+]1ccc2ccccc2c1)c1ccccc1	aSyn UTR act -72
O=C(NOCc1ccccc1)c1ccccc1	aSyn UTR act -92
CCOc1ccc(C(=O)Cn2cnc3ccccc3c2=O)cc1	aSyn UTR act -94.1
O=C(CSc1nc2ccccc2n1S(=O)(=O)c1ccccc1)N1CCCCC1	aSyn UTR act -100
Cn1nccc1C(=O)NC(=S)Nc1sc2c(c1C#N)CCCCC2	aSyn UTR act -148
Brc1ccc(-c2csc(NC3=NCCCCC3)n2)cc1	aSyn UTR act -137.6
CCC(C)N1CC(O)=C(c2nc3ccccc3[nH]2)C1=N (stereo not given)	aSyn UTR act -79.6
CCCN1CCC(=O)N(CCSc2ccccc2)CC1	aSyn UTR act -115
O=C(Nc1ccc(F)cc1)Nc1ccc2c(c1)OCO2	aSyn UTR act -109
COc1ccc(OC)c(C(=O)CC2OC(=O)c3ccccc32)c1 (stereo not given)	aSyn UTR act -70.3
COc1cc(/C=C/c2ccc3c(Br)cc(Br)c(O)c3n2)ccc1O	none
CC(NC(=O)c1cc(COc2ccccc2)on1)c1nccs1 (stereo not given)	aSyn UTR act -169
Cn1c(-c2ccccc2)cc2c3no[n+]([O-])c3ccc21	aSyn UTR act -69
Cc1c(-c2ccccc2)[nH]n2c(=O)c3c(nc12)CCCC3	aSyn UTR act -166.2
CCOC(=O)c1oc2ccc(CNCCO)c(Cl)c2c1C	aSyn UTR act -63
COc1ccc(-c2csc(NC(=O)c3cccc(S(=O)(=O)N4CCN(C)CC4)c3)n2)cc1	aSyn UTR act -71
O=C(Nc1ccc(F)cc1)c1nc(S(=O)(=O)Cc2ccccc2)ncc1Cl	none
O=C1C=C(N2CCCCCC2)C(=O)N1c1ccc(Cl)cc1	aSyn UTR act -171
CC(=O)Nc1sc(N/N=C/c2ccc(N(C)C)cc2)nc1-c1ccc(C)cc1	aSyn UTR act -68
C/C(=N/NC(=O)OC(C)(C)C)c1ccco1	aSyn UTR act -86
NC(=O)CSc1nc(-c2ccccc2Cl)ns1	aSyn UTR act -121
COc1ccc(C2=NN(CN3C(=O)C(=O)c4ccccc43)C(c3ccc(Br)cc3)C2)cc1 (stereo not given)	aSyn UTR act -115
O=C(Nc1cccn2ncnc12)c1ccccc1	aSyn UTR act -64.7
Clc1ccc(OCCn2cnc3ccccc32)c(Cl)c1	aSyn UTR act -126
O=C(CSc1nc2ccccc2[nH]1)c1ccc(Cl)s1	aSyn UTR act -113
COc1ccc(NC(=O)/C=C/c2ccccc2)c([N+](=O)[O-])c1	aSyn UTR act -176
O=C(CC(=O)c1ccccc1)Nc1ccc2c(c1)OCCO2	aSyn UTR act -119
CCC1SC(=NC(=O)c2ccc(Cl)c(Cl)c2)NC1=O (stereo not given)	aSyn UTR act -76
N#Cc1ccc(N2CCc3ccccc3C2)c([N+](=O)[O-])c1	none
CN(C(=O)OC(C)(C)C)c1ccc(-c2nc3ccccc3s2)cc1	none
O=[N+]([O-])c1cccc(N2Cc3ccccc3C2)c1	aSyn UTR act -113
Cc1oc2cc3c(C(=O)N4CCCCC4)c(C)oc3cc2c1C(=O)N1CCCCC1	aSyn UTR act -162.2
O=C(Nc1ccc(S(=O)(=O)N2CCOCC2)cc1)c1cc([N+](=O)[O-])ccc1Cl	aSyn UTR act -66.9
Cn1c(CCNC(=O)c2ccccc2)nc2cc(NC(=O)c3ccco3)ccc21	aSyn UTR act -81
COc1ccc(C2NC(=S)NC3=C2CCCC3=C2SCCS2)cc1 (stereo not given)	aSyn UTR act active
CCCOc1ccc(-c2nnc(N)s2)cc1	aSyn UTR act -136
Cc1cc(O)c(NC(=O)c2cccc([N+](=O)[O-])c2)cc1C	aSyn UTR act -79
Nc1ccc(-c2ncc(-c3ccccc3)o2)cc1	none
COC(=O)/C=C1\C(=O)N(c2nc3ccc(OC)cc3s2)C(=S)N1c1ccc(F)cc1	aSyn UTR act -69
C/C(=N\NC(=O)c1ccccc1)c1nc2ccccc2n1C	none
Cc1ccc(Cn2cc(-c3ccccc3)nn2)cc1	aSyn UTR act -124
COc1ccc(Nc2c(-c3ccco3)nc3ccc(C)cn23)cc1	aSyn UTR act -89
